The source of these data is PubChem BioAssay.

Assay [1] can be described thus: antimalarial activity against Dd2 strain (AID 2302;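 active means growth inhibition above 50% at the single 2 µM test dose, taken to imply half-maximal potency below 2 µM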;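 further: 0% = DMSO untreated growth and 100% = chloroquine plus artemisinin killed control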). The following applies: P. falciparum Dd2 in RBCs, LDH growth readout, 72 h; at 2 µM; active compounds read high.
Assay [2] in a line: human hepatoma cell viability loss – ATP luminescence, cytotoxicity control for P. falciparum antimalarial project, primary screen (AID 2303;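 active means inhibition above 50%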;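 further: 0% = DMSO wells and 100% = digitonin-killed cells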). The following applies: HepG2 viability, 24-48 h, at 10 µM, active compounds read high.
Assay [3] has as its target L-lactate dehydrogenase (Plasmodium falciparum (isolate CDC / Honduras)) (UniProt Q27743). Kind of assay: PfLDH activity inhibition – cell lysate, 3D7 strain, counter-screen for P. falciparum growth inhibition project (AID 2304).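 Further: 0% = vehicle and 100% = reference inhibitor.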 The following applies: P. falciparum 3D7 crude extract, LDH APAD/NBT absorbance; at 2 µM; active compounds read high.
A short description of assay [4]: inhibition of 3D7 malaria parasite growth – strain 3D7 (AID 2306).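 Further: 0% = DMSO wells and 100% = chloroquine plus artemisinin control wells.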 The following applies: P. falciparum 3D7 erythrocytic growth, LDH absorbance, 72 h; at 2 µM; active compounds read high.
Assay [5] addresses Calcium-dependent protein kinase 1 (Plasmodium falciparum (isolate 3D7)) (UniProt P62344). The assay can be described thus: PfCDPK1 kinase inhibitors, biochemical, TCAMS library (AID 1159585; cut-off not given, nearly all actives have IC50 up to about 0.98 µM;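 further: inhibitors leave more ATP so luminescence rises with inhibition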). As to conditions: recombinant PfCDPK1, Kinase-Glo ATP depletion luminescence.
In assay [6] the target is Plasmodium falciparum protein kinase 6 (PK6, PF3D7_1337100) (UniProt Q8IDW1). Kind of assay: PfPK6 kinase inhibitors, biochemical, TCAMS library (AID 1159586). The following applies: recombinant PfPK6, Kinase-Glo ATP depletion luminescence.
For assay [7], the target named is Protein kinase 7 (PK7), Plasmodium falciparum 3D7 (PF3D7_0213400) (UniProt Q7YTF7). Kind of assay: inhibition of Plasmodium PK7 catalytic activity – biochemical, TCAMS antimalarial set, Kinase-Glo luminescence (AID 1159587). As to conditions: recombinant PfPK7, Kinase-Glo ATP depletion luminescence.
Assay [8] has as its target Calcium-dependent protein kinase 4 (Plasmodium falciparum (isolate 3D7)) (UniProt Q8IBS5). Kind of assay: PfCDPK4 kinase inhibitors, biochemical, TCAMS library (AID 1159588; cut-off not given, nearly all actives have IC50 up to about 0.91 µM). The following applies: recombinant PfCDPK4, Kinase-Glo ATP depletion luminescence.

Unmarked numbers belong to inactive results. For some of these results: Potency and affinity values are given separately. The source made the active and inactive calls. Unless noted, how the calls were made is not given here.

Sequence of Plasmodium falciparum protein kinase 6 (PK6, PF3D7_1337100) (Q8IDW1 1-305): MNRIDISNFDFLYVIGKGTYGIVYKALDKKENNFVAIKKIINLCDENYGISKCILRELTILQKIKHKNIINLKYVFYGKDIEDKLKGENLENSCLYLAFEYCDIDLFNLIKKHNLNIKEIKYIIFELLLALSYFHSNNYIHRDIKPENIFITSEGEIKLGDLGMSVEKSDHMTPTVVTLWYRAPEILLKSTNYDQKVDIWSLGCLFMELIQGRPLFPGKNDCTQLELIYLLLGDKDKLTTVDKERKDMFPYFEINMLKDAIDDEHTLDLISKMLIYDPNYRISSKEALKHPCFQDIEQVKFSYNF
Sequence of Calcium-dependent protein kinase 1 (Plasmodium falciparum (isolate 3D7)) (P62344 whole entry, looked up): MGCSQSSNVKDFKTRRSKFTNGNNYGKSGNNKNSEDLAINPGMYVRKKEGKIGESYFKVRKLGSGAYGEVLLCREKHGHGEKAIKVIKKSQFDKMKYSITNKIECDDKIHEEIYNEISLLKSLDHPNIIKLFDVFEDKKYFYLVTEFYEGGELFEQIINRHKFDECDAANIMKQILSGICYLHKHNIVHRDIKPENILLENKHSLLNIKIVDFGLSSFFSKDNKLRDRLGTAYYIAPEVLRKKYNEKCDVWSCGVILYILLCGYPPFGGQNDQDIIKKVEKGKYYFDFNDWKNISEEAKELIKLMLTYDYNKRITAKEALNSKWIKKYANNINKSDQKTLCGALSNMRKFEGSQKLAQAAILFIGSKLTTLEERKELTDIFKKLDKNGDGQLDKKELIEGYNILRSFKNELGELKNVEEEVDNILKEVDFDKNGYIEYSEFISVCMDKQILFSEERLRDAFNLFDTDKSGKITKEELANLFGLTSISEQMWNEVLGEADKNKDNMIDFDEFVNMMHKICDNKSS
Sequence of Protein kinase 7 (PK7), Plasmodium falciparum 3D7 (PF3D7_0213400) (Q7YTF7 1-343): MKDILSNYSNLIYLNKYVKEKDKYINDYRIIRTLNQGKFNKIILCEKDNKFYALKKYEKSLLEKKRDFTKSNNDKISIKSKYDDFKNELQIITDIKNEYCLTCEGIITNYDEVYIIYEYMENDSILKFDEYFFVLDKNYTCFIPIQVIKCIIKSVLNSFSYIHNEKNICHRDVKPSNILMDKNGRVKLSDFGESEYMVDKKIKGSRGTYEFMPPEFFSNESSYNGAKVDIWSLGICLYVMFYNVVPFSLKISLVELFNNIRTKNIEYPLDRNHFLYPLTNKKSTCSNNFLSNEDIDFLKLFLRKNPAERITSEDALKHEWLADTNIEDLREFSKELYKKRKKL
Sequence of Calcium-dependent protein kinase 4 (Plasmodium falciparum (isolate 3D7)) (Q8IBS5 whole entry, looked up): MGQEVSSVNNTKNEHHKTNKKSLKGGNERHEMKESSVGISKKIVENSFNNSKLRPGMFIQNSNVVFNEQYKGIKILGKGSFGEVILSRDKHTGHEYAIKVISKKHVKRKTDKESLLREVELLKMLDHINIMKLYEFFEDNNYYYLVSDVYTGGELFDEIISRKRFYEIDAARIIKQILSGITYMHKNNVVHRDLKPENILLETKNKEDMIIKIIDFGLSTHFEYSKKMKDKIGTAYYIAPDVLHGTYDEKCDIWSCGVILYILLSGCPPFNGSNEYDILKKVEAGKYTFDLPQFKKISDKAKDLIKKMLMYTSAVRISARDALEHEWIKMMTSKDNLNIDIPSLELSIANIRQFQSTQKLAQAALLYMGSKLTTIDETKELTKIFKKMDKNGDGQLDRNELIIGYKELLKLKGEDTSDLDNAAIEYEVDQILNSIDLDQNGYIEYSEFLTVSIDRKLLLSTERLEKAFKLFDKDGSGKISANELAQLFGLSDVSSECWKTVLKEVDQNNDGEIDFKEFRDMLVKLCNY
Sequence of L-lactate dehydrogenase (Plasmodium falciparum (isolate CDC / Honduras)) (Q27743 whole entry, looked up): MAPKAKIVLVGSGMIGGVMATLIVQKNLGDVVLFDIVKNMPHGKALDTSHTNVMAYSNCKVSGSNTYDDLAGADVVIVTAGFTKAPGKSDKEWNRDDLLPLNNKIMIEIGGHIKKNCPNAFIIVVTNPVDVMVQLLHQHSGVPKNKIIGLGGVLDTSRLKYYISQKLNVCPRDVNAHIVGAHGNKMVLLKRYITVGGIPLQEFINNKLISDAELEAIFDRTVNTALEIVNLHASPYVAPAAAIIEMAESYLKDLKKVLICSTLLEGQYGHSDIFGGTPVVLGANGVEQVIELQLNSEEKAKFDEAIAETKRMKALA

As for `CCN1CCN(c2cc(C)c3cc(NC(=O)c4cccc([N+](=O)[O-])c4)ccc3n2)CC1`, the growth inhibition in assay [1] is 73% (active); in assay [4] it was 99% (active). In addition, the inhibition in assay [2] is 74% (active); in assay [3] it was -3%. Moreover, the result in assay [5], in assay [6], in assay [7] and in assay [8] was inactive.

Turning to `CS(=O)(=O)c1ccc(-n2nc(C(F)(F)F)cc2-c2ccc(/C=N/OCC(=O)O)o2)cc1`, the results for the growth inhibition in assay [1] and in assay [4] were 0% and 87% (active), respectively. The inhibition is -15% in assay [2] and -7% in assay [3]. The result in assay [5], in assay [6], in assay [7] and in assay [8] was inactive.

For `COc1ccccc1CN1CCC(CNC(=O)c2cc(-c3cccc(C(F)(F)F)c3)cs2)C1` (stereo not given), the growth inhibition was 1% in assay [1] and 84% (active) in assay [4]. The values for the inhibition in assay [2] and in assay [3] were 25% and 4%, respectively. Further, the result in assay [5], in assay [6], in assay [7] and in assay [8] was inactive.

As to `CCC(CC)CN1C(=O)C(C)(c2ccccc2)N=C1N` (stereo not given), the growth inhibition was 11% in assay [1] and 84% (active) in assay [4]. In addition, the inhibition in assay [2] was 1%; in assay [3], -2%. The result in assay [5], in assay [6], in assay [7] and in assay [8] was inactive.

As for `CCCCOC(=O)[C@H](CCC)NC(=O)c1ccc(NS(=O)(=O)c2ccc3nc(N)[nH]c(=O)c3c2)cc1`, the figures for the growth inhibition in assay [1] and in assay [4] were 3% and 99% (active), respectively. Moreover, the inhibition was 66% (active) in assay [2] and -1% in assay [3]. The outcome in assay [5], in assay [6], in assay [7] and in assay [8] was inactive.

As to `Cc1cccc(CN2CCC(CNC(=O)c3cc4c(-c5ccccc5F)nn(C)c4s3)CC2)c1`, the values for the growth inhibition in assay [1] and in assay [4] were 15% and 85% (active), respectively. The figures for the inhibition in assay [2] and in assay [3] were 18% and -4%, respectively. Also, the outcome in assay [5], in assay [6], in assay [7] and in assay [8] was inactive.

On to `O=C(Nc1ccc(-c2nc3ccccc3[nH]2)cc1)c1cccc(S(=O)(=O)N2CCCC2)c1`, for which the growth inhibition in assay [1] is 64% (active); in assay [4] it was 100% (active). Further, the inhibition in assay [2] is 0%; in assay [3], -5%. Moreover, the result in assay [5], in assay [6], in assay [7] and in assay [8] was inactive.

As to `CC1CCCC(Nc2noc(-c3sccc3Br)n2)C1` (stereo not given), the growth inhibition in assay [1] is 99% (active); in assay [4] it was 102% (active). The inhibition in assay [2] was 7%; in assay [3], 0%. For the same molecule, the outcome in assay [5], in assay [6], in assay [7] and in assay [8] was inactive.

For `c1ccc(COc2ccc(Nc3ncnc4cnc(-c5ccc(CNc6cccnc6)o5)cc34)cc2)cc1`, the growth inhibition in assay [1] was 19%; in assay [4], 96% (active). For the same molecule, the inhibition in assay [2] is 2%; in assay [3] it was 3%. Further, the result in assay [5], in assay [6], in assay [7] and in assay [8] was inactive.

Turning to `O=C(c1ccccc1)N(Cc1ccccc1-c1ccc(CNCCc2ccccc2)cc1)C1CCN(Cc2ccccc2)CC1`, the growth inhibition in assay [1] is 69% (active); in assay [4], 95% (active). Besides, the inhibition in assay [2] was 95% (active); in assay [3], -7%. The result in assay [5], in assay [6], in assay [7] and in assay [8] was inactive.

On to `NS(=O)(=O)Cc1cccc(-c2ccnc3ccc(-c4cccc(S(N)(=O)=O)c4)cc23)c1`, for which the growth inhibition in assay [1] is 42%; in assay [4], 98% (active). Besides, the values for the inhibition in assay [2] and in assay [3] were 39% and -2%, respectively. Besides, the outcome in assay [5], in assay [6], in assay [7] and in assay [8] was inactive.

Take `CCOC(=O)N(C)/N=C/[C@H](CCc1ccccc1)NC(=O)[C@H](CC(C)C)NC(=O)c1cc2cccc(OC)c2o1`: the values for the growth inhibition in assay [1] and in assay [4] were 70% (active) and 86% (active), respectively. The inhibition in assay [2] is 2%; in assay [3], 1%. The outcome in assay [5], in assay [6], in assay [7] and in assay [8] was inactive.

`O=C(Nc1ccc(-c2ccc(-c3nc4ccc(C(F)(F)F)cc4[nH]3)s2)cc1)c1ccoc1`: the growth inhibition in assay [1] is 54% (active); in assay [4], 94% (active). Also, the inhibition in assay [2] was 9%; in assay [3] it was 3%. In addition, the result in assay [5], in assay [6], in assay [7] and in assay [8] was inactive.

Turning to `COC(=O)c1ccc(CC(C)NCC(O)c2ccc(C(O)CNC(C)Cc3ccc(C(=O)OC)cc3)cc2)cc1` (stereo not given), the figures for the growth inhibition in assay [1] and in assay [4] were 13% and 88% (active), respectively. Besides, the values for the inhibition in assay [2] and in assay [3] were 24% and 1%, respectively. The result in assay [5], in assay [6], in assay [7] and in assay [8] was inactive.

`COc1cc2ncnc(Nc3ccc(Br)c(Cl)c3)c2cc1OC`: the growth inhibition in assay [1] is 15%; in assay [4] it was 101% (active). Besides, the inhibition is 22% in assay [2] and 6% in assay [3]. In addition, the result in assay [5], in assay [6], in assay [7] and in assay [8] was inactive.

As to `O=C(N[C@@H](Cc1ccccc1)[C@H](O)CNC1CCOCC1)c1cc(C2CCCC2)cc(N2CCCCS2(=O)=O)c1`, the growth inhibition in assay [1] was 98% (active); in assay [4], 100% (active). The inhibition in assay [2] was 3%; in assay [3], -1%. In addition, the outcome in assay [5], in assay [6], in assay [7] and in assay [8] was inactive.

With `N=c1n(CCN2CCCCC2)c2ccccc2n1CC(O)c1cccc(Br)c1` (stereo not given), the growth inhibition in assay [1] was 33%; in assay [4] it was 86% (active). Besides, the inhibition in assay [2] was 25%; in assay [3], -1%. In addition, the outcome in assay [5], in assay [6], in assay [7] and in assay [8] was inactive.

With `O=C(NCCCCN1CCC(c2ccc(Br)cc2)CC1)c1ccc(NC(=O)c2ccc(Cl)cc2)cc1`, the growth inhibition in assay [1] was 86% (active); in assay [4], 100% (active). For the same molecule, the inhibition was 17% in assay [2] and 0% in assay [3]. In addition, the outcome in assay [5], in assay [6], in assay [7] and in assay [8] was inactive.

With `Cc1cccc(Nc2nc3nonc3nc2Nc2cccc(Cl)c2Cl)c1C`, the growth inhibition was 95% (active) in assay [1] and 91% (active) in assay [4]. Also, the inhibition in assay [2] is 88% (active); in assay [3], 2%. The result in assay [5], in assay [6], in assay [7] and in assay [8] was inactive.

Consider `CCCCN(CCCC)CCCN(CCCN(CCCC)CCCC)c1cc(C)nc(Nc2ccc(Br)cc2)n1`, for which the growth inhibition is 98% (active) in assay [1] and 99% (active) in assay [4]. Further, the inhibition was 51% (active) in assay [2] and -4% in assay [3]. Besides, the outcome in assay [5], in assay [6], in assay [7] and in assay [8] was inactive.
